Source: PubChem
AI-2 QS modul – modulates the Vibrio harveyi AI-2 quorum sensing system; 300,000 tested, 0.4% active; Vibrio harveyi JMH597 AI-2 luminescence/OD600 ratio, 9 h; hits give low values; strain lacks LuxN and CqsS sensors; 0 = neutral-control median; activity change, % at 7.5 µM; AID 2094; in the data active = activity change below about -75%, passing the limit was not always enough;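 note: luminescence divided by OD600 gain over 9 h not by final OD600 alone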
ALR inh – human ALR oxidase inhibition via reduced H2O2; AID 485317; 290,000 tested, 3.8% active; purified ALR, DTT oxidation, H2O2 HRP-luminol luminescence; P55789; inhibition, % (test concentration not listed);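 active = mean replicate inhibition above about 79%, with every replicate also reaching it, limit read from the data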
PREPL inh – human PREPL enzyme inhibition. AID 2751. recombinant PREPL, fluorescence polarization activity-based probe. 320,000 tested, 0.68% active. inhibition, % at 5.96 µM; in the data active = inhibition above about 43%;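 note: 0% = enzyme with DMSO and 100% = wells lacking enzyme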
Target sequence (Q4J6C6 whole entry, looked up): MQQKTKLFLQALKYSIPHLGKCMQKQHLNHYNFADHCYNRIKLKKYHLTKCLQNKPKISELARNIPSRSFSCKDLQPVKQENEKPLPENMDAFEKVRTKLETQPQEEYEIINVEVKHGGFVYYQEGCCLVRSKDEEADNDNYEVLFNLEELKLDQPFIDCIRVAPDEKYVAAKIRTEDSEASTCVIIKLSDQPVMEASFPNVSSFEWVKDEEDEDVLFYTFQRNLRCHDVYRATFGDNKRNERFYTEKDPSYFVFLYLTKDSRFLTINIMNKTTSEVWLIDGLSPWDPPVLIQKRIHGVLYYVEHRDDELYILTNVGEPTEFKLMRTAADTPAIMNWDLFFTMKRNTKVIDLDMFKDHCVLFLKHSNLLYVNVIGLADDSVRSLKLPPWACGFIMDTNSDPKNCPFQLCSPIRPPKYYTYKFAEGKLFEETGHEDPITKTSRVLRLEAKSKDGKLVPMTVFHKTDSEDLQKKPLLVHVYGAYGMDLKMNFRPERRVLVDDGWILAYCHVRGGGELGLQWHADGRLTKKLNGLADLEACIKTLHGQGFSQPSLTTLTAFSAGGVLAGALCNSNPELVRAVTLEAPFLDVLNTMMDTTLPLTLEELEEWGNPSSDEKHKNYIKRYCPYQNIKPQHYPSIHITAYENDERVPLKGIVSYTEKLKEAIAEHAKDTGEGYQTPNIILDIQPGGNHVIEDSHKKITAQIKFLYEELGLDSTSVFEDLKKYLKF
CHT allo act – allosterically activates the human high affinity choline transporter. 310,000 tested, 0.49% active. AID 488977. B-score at 10 µM. CHT-expressing cells, membrane potential dye, choline EC20; hits give high values; LV-AA mutant CHT in HEK293 cells. Q9GZV3;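 active = initial fluorescence not abnormally high and integrated response B-score, plate-corrected, over 3 SD above library mean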
CHT block – inhibits the human high affinity choline transporter | Q9GZV3 | CHT-expressing cells, membrane potential dye, choline response; hits give low values | B-score at 10 µM | 310,000 tested, 0.86% active;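 active = B-score over 3 SD under the library average, and starting fluorescence ratio not unusually high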;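 note: choline stimulus applied at its EC90 after an EC20 pre-addition; B-score computed on integrated fluorescence ratio after choline addition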
CHT block conf – human CHT inhibition, confirmatory screen; 2,400 tested, 70% active; shares compounds with CHT block; CHT activity remaining % of control (hits give low values), % at 10 µM; AID 493221; CHT-expressing cells, choline membrane potential dye; LV-to-AA substituted CHT, HEK293 cells;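 active = choline transporter activity left, mean of duplicates at 10 µM, below buffer-only control mean minus 3 SD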;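 note: depolarization triggered by choline at its EC90 following an EC20 pre-addition; 0% = hemicholinium-3 full block and 100% = buffer-only control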
HEK293 CHT ctr – counter-screen for CHT inhibitors: effect in parental HEK293 cells. shares compounds with CHT block. membrane potential dye, choline response; active = decrease or increase beyond buffer ±3SD. membrane potential ratio readout (active if shifted either direction beyond buffer ±3SD; no single direction) at 10 µM. 2,400 tested, 4% active. AID 493222;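 note: parental cells lack the transporter so any hit is non-specific; ratio is peak minus trough fluorescence over baseline after EC90 choline challenge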
An asterisk follows results filed as active; i = inactive; . = not tested or not shown. This is a sample that favours compounds with a hit; in the whole collection about 5% have one here.

SMILES	AI-2 QS modul	ALR inh	PREPL inh	CHT allo act	CHT block	CHT block conf	HEK293 CHT ctr
O=C(Cn1ncc2c3ccccc3n(Cc3ccccc3)c2c1=O)NCCN1CCOCC1	20	0	0	i	-15*	6.6%*	i
CCCOc1ccc(Br)cc1CSC(=N)N	3	-56	0	i	-6.1*	33%*	i
Cc1cc(C)nc(N2CCN(c3ccc(F)cc3)CC2)n1	22	39	.	i	i	.	.
S=C(NCC1CCCO1)N1CCN(c2cccc(Cl)c2)CC1 (stereo unspecified)	8	3	-1	i	i	.	.
COc1cc(OC)cc(C(=O)NC(=S)NNC(=O)[C@H]2C[C@@H]2c2ccccc2)c1	70	99*	-2	i	-6.8*	53%*	i
COc1ccc(C(=O)C[n+]2ccc3c(c2)nc(-c2ccccc2)n3C)cc1	20	.	27	i	i	.	.
Cc1cc([N+](=O)[O-])ccc1NCc1ccccc1[N+](=O)[O-]	23	-3	16	i	i	.	.
Cc1ccc(S(=O)(=O)N2CCC(C(=O)C3C(=O)CC(C)(C)CC3=O)CC2)cc1	14	5	-2	i	-6.4*	i	i
COc1ccc(NC(=O)Nc2ccc(OC)cc2)cc1	1	-7	23	i	i	.	.
CCOC(=O)c1cc(C(=O)NC(C)c2ccccc2)c(=O)[nH]c1C (stereo unspecified)	-14	2	16	i	-12*	26%*	i
O=C(c1cccc(-c2nnc(-c3ccccc3)o2)c1)N1CCCCC1	-16	-16	4	i	-6.3*	i	i
CCCCOc1ccc(C(=O)NCC(=O)OC2CCOC2=O)cc1 (stereo unspecified)	11	-26	2	i	-5*	i	i
CCn1c(SCC(=O)N2CCCCC2)nc2c(c1=O)SC(C)C2 (stereo unspecified)	18	18	-1	i	i	.	.
Cc1cc(C)c(NC(=O)CSc2nc3c(c(=O)n2C)SC(C)C3)c(C)c1 (stereo unspecified)	25	-9	0	i	i	.	.
CCCn1c2ccccc2c2cnn(CC(=O)NCCCN3CCCC(C)C3)c(=O)c21 (stereo unspecified)	21	-3	4	i	-6.6*	26%*	i
Cn1cc([N+](=O)[O-])c(C(=O)N/N=C/c2cc3c(cc2Br)OCO3)n1	18	-8	15	i	-9.1*	i	i
O=C1CCCN1CCCNCC(=O)N1c2ccccc2Sc2ccccc21	24	-12	5	i	i	.	.
O=C(O)CSc1cc(C(=O)c2ccccc2O)cn2c(=O)c3c(-c4ccccc4)csc3nc12	68	98*	20	i	-7*	30%*	i
O=C(COC(=O)C1(c2ccccc2F)CCCC1)N1CCN(C(=O)c2ccco2)CC1	10	0	-3	i	-5.4*	68%*	i
O=c1[nH]c(=O)n(-c2ccc(F)cc2)c2c1C(C(F)(F)F)(C(F)(F)F)N=C(c1ccc(F)cc1)N2	12	-3	4	i	-7*	54%*	i
C=Cn1cc[n+](CC(=O)c2ccc(Cl)cc2)c1	9	.	16	i	-6.7*	48%*	i
OC(c1ccc(F)cc1)C(CN1CCOCC1)c1ccccc1 (stereo unspecified)	18	-18	6	i	i	.	.
Cc1ccccc1-c1nc(CS(=O)(=O)CC(=O)NCc2ccco2)c(C)o1	-1	-17	-27	i	i	.	.
CCOc1ccc(CNC(=O)Nc2ccccc2)cc1	-39	.	0	i	i	.	.
COc1cccc(N=Nc2c(N)[nH][nH]c2=O)c1	9	.	3	i	i	.	.
SMILES	AI-2 QS modul	ALR inh	PREPL inh	CHT allo act	CHT block	CHT block conf	HEK293 CHT ctr
CCOCCCNC(=O)/C(C#N)=C/c1ccc([N+](=O)[O-])o1	-83*	-116	-32	i	-7*	58%*	i
CC1=NN(C(N)=S)C(=O)C1N=Nc1c(Br)cc(Br)cc1Br (stereo unspecified)	49	98*	-5	i	-7.7*	31%*	i
CCCN(CCC)Cc1c(C(=O)N/N=C/C(C)=C\c2ccco2)nnn1-c1nonc1N	36	-13	14	i	-5.3*	60%*	i
COc1ccc(OC(C)C(=O)NCCC2=CCCCC2)cc1 (stereo unspecified)	11	-12	10	i	-5.1*	i	i
O=C(COC(=O)c1ccco1)NC(c1ccccc1)c1ccccc1	4	17	15	i	-14*	i	i
Cc1c(Cl)cccc1NC(=S)NCCc1ccccn1	14	65	0	i	i	.	.
CCC1COCCS(=O)(=O)N1Cc1ccccc1 (stereo unspecified)	2	2	4	i	i	.	.
COc1ccccc1NS(=O)(=O)c1cc(C(=O)NCc2cccnc2)ccc1C	-3	-5	-3	i	i	.	.
Cc1nn2c(NCCOCCO)c3c(nc2c1-c1ccccc1)CCC3	18	56	9	i	i	.	.
c1ccc(CNc2c3ccccc3nc3ccccc23)cc1	22	-9	-21	i	i	.	.
COc1ccccc1Nc1nnc(SCC2CCCCO2)s1 (stereo unspecified)	18	6	0	i	-6.3*	57%*	i
CC(C)c1ccc(S(=O)(=O)N2CCC(C(=O)NCC3(N(C)C)CCCCC3)CC2)cc1	19	1	2	i	-6.1*	22%*	i
Cc1cc(C)c2c(N)c(C(=O)N/N=C/c3ccccc3)sc2n1	18	4	14	i	i	.	.
Cn1cc([N+](=O)[O-])c(C(=O)NC2CCCC2)n1	11	.	.	.	.	.	.
COc1ccccc1C(=O)NC(CCSC)C(=O)NCc1ccccn1 (stereo unspecified)	3	-2	-2	i	i	.	.
Cc1cc(C)c(C)c(S(=O)(=O)N2CCC(C(=O)OCC(=O)NC3CCS(=O)(=O)C3)CC2)c1C (stereo unspecified)	.	-1	4	.	.	.	.
CCn1c(CNc2ccc(Cl)cc2)nnc1SCc1ccc(Cl)cc1	4	-2	1	i	i	.	.
CC(/C=C1\SC(=S)N(C(C(=O)O)c2ccccc2)C1=O)=C\c1ccccc1 (stereo unspecified)	18	10	9	i	i	46%*	i
